Rows were chosen to be rich in hits. Some 12% of all compounds tested hit in one or more screens of this group.
BAZ2B inh = qHTS Assay for Inhibitors of BAZ2B; actives 4.4% (n = 360,000); AID 504333, 2011; Potency, µM (top dose mostly 114 µM), for the others: top-dose activity change, negative = inhibition, most hits filed as inhibitors; AlphaScreen BAZ2B-H3K14Ac peptide displacement; Bromodomain adjacent to zinc finger domain protein 2B (Homo sapiens), Q9UIF8; also: % is scaled to controls: 0 for no effect and ±100 for the full control effect; nearly all actives have a fitted effect of over 60% in size
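AlphaScreen displacement of biotin-H3(5-23)K14Ac peptide (50 nM final) from BAZ2B (50 nM final) in PBS pH 7.4, 0.01% Tween-20; complex preformed 30 min RT, then compounds (top 110 uM) 30 min RT, beads 20 min dark.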
G9a inh = qHTS Assay for Inhibitors of Histone Lysine Methyltransferase G9a | G9a H3K9 monomethylation, AlphaScreen, 2 h | Potency, µM (top dose mostly 102 µM), for inactives: at the highest dose activity, negative = inhibition, most hits filed as inhibitors | actives 8.8% (n = 350,000); also: % is scaled to controls: 0 for no effect and ±100 for the full control effect; nearly all actives have a fitted effect of over 75% in size
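AlphaScreen detection with an anti-monomethyl H3K9 antibody quantified product after a 2 h room-temperature reaction containing 500 nM biotinylated H3K9 peptide, 20 µM SAM and 20 nM enzyme, which had been preincubated 15 min with compound.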
Sfp inh = qHTS Assay for Inhibitors of Bacillus subtilis Sfp phosphopantetheinyl transferase (PPTase) | actives 3.5% (n = 310,000) | Biochemical Sfp PPTase activity, qHTS | AID 1490, 2009 | Potency, µM, for inactives: largest response in the series, negative = inhibition, most hits filed as inhibitors;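 also: the enzyme is Sfp with the accession as filed and its product quenches rhodamine fluorescence; 0% = enzyme reaction without inhibitor and -100% = no enzyme wells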
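After 15 min at room temperature with compound, 15 nM Sfp received 5 uM rhodamine-CoA plus 12.5 uM BHQ-2-ybbR (50 mM Hepes pH 7.6, 10 mM MgCl2). Rate came from the fluorescence difference over 30 min, ex 525/em 598 nm.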
JMJD2A Tudor inh = qHTS Assay for Inhibitors of JMJD2A-Tudor Domain; AlphaScreen JMJD2A-Tudor / H3K4me3 peptide binding; Potency, µM (series often up to 114 µM), without a hit: at the highest dose activity change, negative = inhibition, hits mostly inhibitors; actives 4.4% (n = 390,000); also: % is scaled to controls: 0 for no effect and ±100 for the full control effect; nearly all actives have a fitted effect of over 50% in size
HP1b binding inh = HTS for Inhibitors of HP1-beta Chromodomain Interactions with Methylated Histone Tails. Potency, µM (doses to about 114 µM), for the others: top-dose activity change, negative = inhibition, most hits filed as inhibitors. AlphaScreen HP1-beta / biotin-H3K9me3 peptide binding. actives 0.56% (n = 390,000). Chromobox protein homolog 1 (Homo sapiens), P83916; also: nearly all actives have a fitted effect of over 70% in size
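Compound inhibition of the preformed complex between 50 nM HP1-beta and 50 nM biotinylated H3K9me3 peptide was read by AlphaScreen. Buffer was PBS pH 7.4 with 0.01% Tween-20. Incubations ran 30 min at room temperature, with 10 ug/mL donor/acceptor beads.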
* marks the source's active call; other numbers are inactive results; ? = inconclusive; . = no result shown; [ ] = remark or other dose. Calls follow the shape of the dose curve; as a rule, active = well fitted curve in the direction sought with a large enough effect; inconclusive = small, poorly fitted or top-dose-only effect, or another doubt; inactive = no such curve, though single readings can be large; an effect the other way counts as inactive or inconclusive. Potency is read from the fitted curve at half-maximal effect.

SMILES	BAZ2B inh	G9a inh	Sfp inh	JMJD2A Tudor inh	HP1b binding inh
CC(=O)Oc1cccc(N2C(=O)C3C4C=CC(C4=C(C)C)C3C2=O)c1 (stereo not given)	-5%	-40%[2.33 µM]	56µM*	?	?
CCOC(=O)c1cccc(NC(=O)c2cc3cc4ccc(C)cc4nc3o2)c1	.	15%[59 µM]	.	-6%	25%
Cc1cc(C)cc(-n2c(C)cc(C(=O)C(=O)Nc3nnc(C)s3)c2C)c1	-8%	-10%[59 µM]	.	-25%	2%
NS(=O)(=O)c1ccc(NC(=O)c2ccc(S(=O)(=O)N3CCCCCC3)cc2)cc1	.	.	.	-18%	16%
COc1ccc(NC(=S)N(CCCN2CCOCC2)Cc2cn(C)c3ccccc23)cc1OC	?	50µM*	-16%	-27%	-3%
Oc1c(/C=N/c2ncn[nH]2)ccc2ccccc12	-3%	2.2µM*	-5%	?	28%
CCn1ncc(NC(=S)Nc2ccc3c(c2)OCO3)c1C(N)=O	-32%	20µM*	56µM*	-3%	-11%
COc1ccccc1OCCOCCOc1ccc(C)cc1Br	140%	142%[59 µM]	-6%	104%	244%
C/[N+]([O-])=C\CC(=O)c1ccc(-c2ccccc2)cc1	-27%	14µM*	-15%	32µM*	-11%
CC(/C=N/NC(=O)c1nnn(-c2nonc2N)c1CN(C)C)=C\c1ccco1	-33%	79µM*	?	-24%	-10%
COC(=O)c1sccc1NC(=O)CN1CCN(c2ccc(F)cc2)CC1	?	45µM*	-12%	?	-14%
Cc1ccccc1-c1nccc(NCc2cccs2)n1	.	-3%[0.501 µM]	89µM*	.	.
CCOc1cc(C(=O)OCC(=O)Nc2ncc(Cl)c(C)c2Cl)ccc1OCC(=O)N1CCOCC1	4%	45µM*	5%	-13%	13%
COc1cccc(C2C(C#N)=C(N)SC(c3ccccc3)C2[N+](=O)[O-])c1 (stereo not given)	50µM*	?	17%	?	-13%
Brc1ccc(CN2CCCCCC2)cc1	.	.	.	28µM*	?
CCOC(=O)c1sc(NC(C)=O)nc1C	1%	?	56µM*	-13%	?
CCOC(=O)c1c(C)oc2ncnc(Nc3ccc(OC)cc3OC)c12	1%	2%[59 µM]	.	-7%	31%
CC(C)C(NC(=O)C(CC(=O)O)NC(=O)C(CCCCN)NC(=O)C(N)CCCN=C(N)N)C(=O)NC(Cc1ccc(O)cc1)C(=O)O (stereo not given)	.	10%[12.7 µM]	12%	.	.
CCOC(=O)c1cccc(NC(=O)CCc2c(C)nc3c4cccnc4nn3c2C)c1	-1%	16%[59 µM]	.	-8%	46%
Cc1ccc2nc3ccc(N4CCCCCCC4)nn3c(=O)c2c1	0%	10%	5%	3%	49%
COc1ccc2[nH]cc(CCNc3nc(-c4cccc(C#N)c4)nc4ccccc34)c2c1	.	-8%[0.501 µM]	-3%	.	.
CCc1nnc(NC(=O)COc2ccc3c(c2)OCO3)s1	4%	45µM*	-29%	-8%	-30%
COc1ccc(N=Nc2cc(-c3ccccc3)ccc2O)cc1	10µM*	?	1%	13µM*	?
CCn1c(SCc2ccc(F)cc2Cl)nnc1-c1nonc1NC(C)=O	3%	1%[59 µM]	.	-10%	29%
COC[C@@H](O)[C@@H](OC)[C@H](OC)[C@H](Cc1c(OC)cc(OC)cc1OC)OC	.	.	20%	.	.
SMILES	BAZ2B inh	G9a inh	Sfp inh	JMJD2A Tudor inh	HP1b binding inh
Oc1ccc(/C=C/c2nc(-c3ccccc3O)n(-c3ccccc3)n2)c(O)c1	32µM*	?	.	?	1%
O=C(NCc1ccco1)c1ccccc1-c1nc(-c2ccccc2)no1	56µM*	-6%	4%	-21%	-5%
CC(C)CO/N=C1/C[C@@H](O)[C@@H](O)[C@@H]2[C@@H]3C(=O)N(C(C)(C)C)C(=O)[C@H]3CC[C@@H]12	.	.	1%	.	.
COCCn1c(=O)c(-c2cc(F)cc(F)c2)nc2cnc(Oc3ccc(OC)cc3)nc21	.	-10%[12.7 µM]	-3%	.	.
COC1(C#CC2C=CC(OC(C)=O)C(COC(C)=O)O2)CCCCC1 (stereo not given)	.	.	0%	.	.
CCCCNC(=O)C1c2ccccc2Oc2ccccc21	-21%	?	1%	-17%	13%
CCc1ccccc1NC(=O)CSc1ccsc1[N+](=O)[O-]	50µM*	?	-11%	?	-22%
CC[C@H](C)[C@H](NC(=O)[C@H](Cc1ccc(O)cc1)NC(=O)[C@H](Cc1cnc[nH]1)NC(=O)[C@H](CCCNC(=N)N)NC(=O)[C@H](CC(C)C)NC(=O)[C@H](C)NC(=O)[C@H](CO)NC(=O)[C@H](Cc1ccc(O)cc1)NC(=O)[C@H](Cc1ccc(O)cc1)NC(=O)[C@H](CCCNC(=N)N)NC(=O)[C@H](C)NC(=O)[C@H](CC(C)C)NC(=O)[C@H](CC(=O)O)NC(=O)[C@H](CCC(=O)O)NC(=O)[C@H](C)NC(=O)[C@@H]1CCCN1C(=O)[C@H](C)NC(=O)[C@H](CC(=O)O)NC(=O)[C@H](CCC(=O)O)NC(=O)CNC(=O)[C@@H]1CCCN1C(=O)[C@H](CC(N)=O)NC(=O)[C@H](CC(=O)O)NC(=O)[C@@H]1CCCN1C(=O)[C@H](CCCCN)NC(=O)[C@@H](N)CO)C(=O)N[C@@H](CC(N)=O)C(=O)N[C@@H](CC(C)C)C(=O)N[C@H](C(=O)N[C@H](C(=O)N[C@@H](CCCNC(=N)N)C(=O)N[C@@H](CCC(N)=O)C(=O)N[C@@H](CCCNC(=N)N)C(=O)N[C@@H](Cc1ccc(O)cc1)C(N)=O)[C@@H](C)O)[C@@H](C)CC	.	.	-26%	.	.
CCCOc1ccccc1NC(=O)/C=C/C(N)=O	9%	35µM*	-25%	-5%	15%
O=C1C2CC=C(Cl)CC2C(=O)N1CN(Cc1ccco1)CN1C(=O)C2CC=C(Cl)CC2C1=O (stereo not given)	50µM*	50µM*	-6%	-25%	32%
N#Cc1c(NC2CCCCC2)nc(-c2ccco2)c2c1CCCC2	7%	-11%[12.7 µM]	?	53%	29%
Cc1nn(-c2ccccc2)c(N)c1-c1ccccc1	-14%	1%	20%	-16%	32%
CSc1nc(=S)cc(C)[nH]1	3%	.	35µM*	25µM*	?
Cc1cc(C(=O)c2ccc(C(C)(C)C)cc2)c(NC(=O)CCl)s1	-32%	32µM*	-5%	?	-11%
Cc1ccc(Cc2nc3ccccc3nc2SCC(=O)N2CCCc3ccccc32)cc1	4%	15%[59 µM]	.	-18%	25%[57 µM]
C=CCn1cccc(C(=O)Nc2cc(OC)c(OC)c(OC)c2)c1=O	-10%	-5%	15%	32µM*	-11%
CCOc1cc(CNn2cn[nH]c2=S)cc(Cl)c1OCc1ccccc1F	-2%	7.9µM*	7%	?	9%
Cc1ccc(N2C(=O)[C@@H]3[C@H](C2=O)C2CCCN2[C@@H]3C(=O)c2ccccc2)cc1 (stereo not given in full)	?	-2%[2.33 µM]	56µM*	56µM*	12%
O=C(CSc1ccc2nnc(-c3cccs3)n2n1)N1CCCC1	?	18µM*	-21%	-3%	47%
COc1cccc(/C=C/C(=O)OCC(=O)NCCNC(=O)COC(=O)/C=C/c2cccc(OC)c2)c1	-12%	-29%[12.7 µM]	.	-18%	12%
CCSc1ccc(-c2ccco2)nn1	-25%	18µM*	14µM*	-17%	19%
O=[N+]([O-])c1cc(-c2csc(NC(CO)c3nc4ccccc4n3CCOCCO)n2)ccc1Cl (stereo not given)	.	.	.	?	-2%
CCn1nnc(C(=O)O)c1C(=O)O	?	?	1%	20µM*	0%
C=CCOC(=O)C(C(C)=O)C(NC(=O)OC)c1ccc(Cl)cc1 (stereo not given)	.	.	12%	.	.
CC1(C)CC(=O)c2sc(NS(=O)(=O)Cc3ccccc3)nc2C1	4%	11µM*	2%	-28%	-13%

Screening results deposited in PubChem by National Center for Advancing Translational Sciences (NCATS).
